“And” between values parts separate entries of the source, which are not always exact repeats. Equal values may be shown once. Results filed as inconclusive are left out. A call without a number means that no potency is given here. A number with no mark means an inactive call. The source made the active and inactive calls. Unless noted, the call rests on the fitted dose curve; in most records, active means well fitted curve in the direction sought with a large enough effect; inconclusive means small, poorly fitted or top-dose-only effect, or another doubt; inactive means no such curve, though single readings can be large; an effect the other way counts as inactive or inconclusive.
Assays:
[1] = qHTS for Inhibitors of Plasmodium falciparum (DD2) proliferation (AID 504314);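 further: parasite DNA measured by SYBR Green fluorescence after red cell lysis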
Summary of the method: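 SYBR Green growth assay: 72 h compound exposure of infected red cells (2.5% hematocrit, 0.3% parasitemia), then lysis and overnight dye staining, fluorescence 485/535 nm. Values scaled between DMSO and 0.29 uM artemisinin controls.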

[2] = qHTS for Inhibitors of Plasmodium falciparum (GB4) proliferation (AID 504315); further: nearly all actives have a fitted effect of over 50% in size
Summary of the method: (§1)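 Parasite growth measured as SYBR Green DNA fluorescence (ex 485, em 535 nm) after overnight lysis following 72 h culture at 37 °C, 0.3% parasitemia, 2.5% hematocrit. Values normalized against DMSO and 0.29 uM artemisinin controls, with plate-stack correction.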

[3] = qHTS for Inhibitors of Plasmodium falciparum (7G8) proliferation (AID 504316); further: nearly all actives have a fitted effect of over 65% in size; further: potency means the concentration at half of the fitted maximal effect
Summary of the method: as §1

[4] = qHTS for Inhibitors of Plasmodium falciparum (CP250) proliferation (AID 504320)
Summary of the method: as §1

[5] = target: Atrial natriuretic peptide receptor 1 (Homo sapiens) (UniProt P16066); experiment: Natriuretic polypeptide receptor (hNpr1) antagonism - Pilot CMLD screen (AID 1347052; calls by dose curve;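 further: cGMP level read as GloSensor luciferase luminescence after agonist stimulation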; further: potency means the concentration at half of the fitted maximal effect)
Atrial natriuretic peptide receptor 1 (Homo sapiens), sequence (P16066 whole entry, looked up): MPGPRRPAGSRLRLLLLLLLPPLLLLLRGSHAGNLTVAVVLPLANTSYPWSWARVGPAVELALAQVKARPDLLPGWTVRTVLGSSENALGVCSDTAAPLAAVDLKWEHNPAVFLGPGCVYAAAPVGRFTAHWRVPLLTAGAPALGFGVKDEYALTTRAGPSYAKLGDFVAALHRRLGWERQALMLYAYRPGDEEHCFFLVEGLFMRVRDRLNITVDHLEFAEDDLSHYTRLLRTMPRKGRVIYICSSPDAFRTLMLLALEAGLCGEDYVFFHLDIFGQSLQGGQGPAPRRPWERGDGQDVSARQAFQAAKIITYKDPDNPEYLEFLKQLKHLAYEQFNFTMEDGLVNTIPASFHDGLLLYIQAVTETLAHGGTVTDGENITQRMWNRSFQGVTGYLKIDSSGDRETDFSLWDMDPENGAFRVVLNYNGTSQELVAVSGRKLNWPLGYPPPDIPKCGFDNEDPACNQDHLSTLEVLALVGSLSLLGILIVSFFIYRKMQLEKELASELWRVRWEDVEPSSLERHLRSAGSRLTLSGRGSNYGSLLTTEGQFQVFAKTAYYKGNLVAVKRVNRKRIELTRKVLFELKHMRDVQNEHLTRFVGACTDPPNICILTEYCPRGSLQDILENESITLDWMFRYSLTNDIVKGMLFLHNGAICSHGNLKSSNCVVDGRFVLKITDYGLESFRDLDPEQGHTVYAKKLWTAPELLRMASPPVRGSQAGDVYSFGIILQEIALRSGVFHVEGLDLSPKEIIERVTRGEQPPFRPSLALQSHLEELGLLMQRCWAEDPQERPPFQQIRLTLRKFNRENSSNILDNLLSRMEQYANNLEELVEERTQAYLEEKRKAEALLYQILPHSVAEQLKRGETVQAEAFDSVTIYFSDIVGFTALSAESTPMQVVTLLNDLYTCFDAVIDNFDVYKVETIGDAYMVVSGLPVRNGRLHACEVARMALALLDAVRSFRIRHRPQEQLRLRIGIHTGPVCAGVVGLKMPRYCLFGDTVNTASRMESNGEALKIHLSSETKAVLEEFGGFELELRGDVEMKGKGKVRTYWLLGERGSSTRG

Compound	Potency [1]	Potency [2]	Potency [3]	Potency [4]	Potency [5]	activity, negative = inhibition [1]
CC(=O)OC[C@H]1O[C@@H](ON=C2C[C@@H](O)[C@@H](O)[C@@H]3[C@H]4C(=O)N(Cc5ccccc5)C(=O)[C@@H]4CC[C@@H]23)[C@H](OC(C)=O)[C@@H](OC(C)=O)[C@H]1OC(C)=O	inactive	inactive	inactive	inactive	inactive	–
O=C1CCCC(C(C(=O)OCc2ccccc2)C(=O)OCc2ccccc2)C1 (stereo not given)	inactive	inactive	inactive	inactive	inactive	–
O=C1C=C(c2ccccc2)CCC1	inactive	inactive	inactive	inactive	inactive	–
C=CCN1C(=O)[C@]2(OCCC=C[C@@H]2C)c2cc(OC)ccc21	inactive	inactive	inactive	inactive	inactive	–
COc1ccc(-c2nc3c(c4c2C[C@H](c2ccccc2)OC4)CN(C(=O)c2cccnc2)CC3)c(C)c1	–	inactive	1.51 µM (active) and 1.69 µM (active)	inactive	inactive	2.56% [at 1.12 µM]
CC(C)CON=C1C[C@@H](O)[C@@H](O)[C@@H]2[C@H]3C(=O)N(c4ccc(F)cc4F)C(=O)[C@@H]3CC[C@H]12	inactive	inactive	inactive	inactive	inactive	–
O=P1(O)Oc2c(-c3ccccc3)cc3ccccc3c2-c2c(c(-c3ccccc3)cc3ccccc23)O1	inactive	inactive	inactive	inactive	inactive	–
COC(=O)C[C@H]1c2ccccc2C2=C(C[C@@H](C)[C@H]3C(=O)NC(=O)[C@@H]23)N1C(=O)OC	inactive	inactive	inactive	inactive	inactive	–
CC[C@H](C)[C@@H](NC(=O)O[C@H]1C(=O)c2ccc(OC)cc2O[C@@H]1c1ccc2c(c1)OCO2)C(=O)OC	inactive	inactive	inactive	inactive	inactive	–
CCOC(=O)CCN1C(=O)[C@@H]2[C@H]3[C@H](O)[C@H](O)CC(=NNC(=O)OCc4ccc(OC)cc4)[C@H]3CC[C@H]2C1=O	inactive	inactive	inactive	inactive	inactive	–
CC(=O)OC[C@H]1O[C@H](C#Cc2ccc(F)cc2F)C=C[C@H]1OC(C)=O	inactive	inactive	inactive	inactive	inactive	–
COc1ccc(COC(=O)NN=C2C[C@@H](O)[C@@H](O)[C@@H]3[C@H]4C(=O)N(C5CCCCC5)C(=O)[C@@H]4CC[C@@H]23)cc1	inactive	inactive	inactive	inactive	inactive	–
CC1(OC(=O)C2CCCC2)C(=O)C=C2C=C(c3ccsc3)N(c3cccc(C#N)c3)C=C2C1=O (stereo not given)	inactive	inactive	inactive	inactive	2660 nM (active)	–
COCCN1C(=O)CC[C@@]23C1=NC(C(=O)OC)=C(C(=O)OC)[C@@H]2N(C)c1ccccc13	inactive	inactive	inactive	inactive	inactive	–
COC(=O)C1=C(C)N(Cc2ccccc2)C(=S)NC1CCc1ccccc1 (stereo not given)	inactive	inactive	inactive	inactive	inactive	–
COC1=CC2C(=O)C(C1=O)[C@H](c1ccccc1)[C@H]2C (stereo not given in full)	inactive	inactive	inactive	inactive	inactive	–
CCCCCC1=CC2=C(C(=O)OC)C(c3ccccc3)NC(=O)N2CC1 (stereo not given)	inactive	inactive	inactive	inactive	inactive	–
CCN1C(=O)NC(c2cccc(C(F)(F)F)c2)C(C(C)=O)=C1C (stereo not given)	inactive	inactive	inactive	inactive	inactive	–
C[C@H]1Cc2c(-c3ccccc3)nc3c(c2CO1)CN(S(=O)(=O)c1ccc2c(c1)OCCN2C)CC3	–	inactive	inactive	inactive	inactive	0.591% [at 1.12 µM]
C=CCOC(=O)N[C@H](C(C(=O)OC)=C(C)NCc1ccccc1)c1ccc(Br)cc1	inactive	inactive	inactive	inactive	inactive	–
COc1ccc(COC(=O)NN=C2C[C@@H](O)[C@@H](O)[C@@H]3[C@H]4C(=O)N(C[C@@H]5CCCO5)C(=O)[C@@H]4CC[C@@H]23)cc1	inactive	inactive	inactive	inactive	inactive	–
CCN1C(=O)NC(c2ccco2)C(C(C)=O)=C1C (stereo not given)	inactive	inactive	inactive	inactive	inactive	–
O=C(NC(CC1=CCCCC1)c1ccc2c(c1)OCO2)C(F)(F)F (stereo not given)	inactive	inactive	inactive	inactive	inactive	–
COc1ccc(COC(=O)NN=C2C[C@@H](O)[C@@H](O)[C@@H]3[C@H]4C(=O)N(c5ccc(F)cc5F)C(=O)[C@@H]4CC[C@H]23)cc1	inactive	inactive	inactive	inactive	inactive	–
COCCN1C(=O)N[C@@H](CCc2ccccc2)[C@H](C(=O)OC)[C@H]1C	inactive	inactive	inactive	inactive	inactive	–
COC(=O)[C@H]1O[C@@H](c2cc(OC)c(C)c(OC)c2OCc2ccccc2)[C@H](C)[C@H]2O[C@@]12C	inactive	inactive	inactive	inactive	inactive	–

From PubChem BioAssay (NCATS)
